Consider 97 compounds from PubChem BioAssay AID2315 (National Center for Advancing Translational Sciences (NCATS), 2010).

By inhibition is commonly meant the drop in the measured response relative to a control, in per cent.

Among all 290,000 compounds or so, about 27,000 (9.3%) were called active. The sample holds actives, similar compounds and a random draw of the others, so the mix is not that of the screen. Unmarked numbers belong to inactive results. No stated cut-off is given here; in the data, active means inhibition mostly above about 28% (no sharp cut-off); inactive means mostly below about 43%.

This assay in a line: A qHTS for Small Molecule Inhibitors of Shiga Toxin. Further: 0% is about no effect. The settings on record: Vero cells, Shiga toxin protein synthesis inhibition reporter; at 38.7 µM, active compounds read high. For orientation: qHTS replaces the single test concentration by a dilution series.
Take `O=C(Nc1cc(C(F)(F)F)ccc1Cl)c1cc(C2CC2)on1`: the inhibition is -4.26%. `Cc1cc(C(=O)NCCc2ccc(Cl)cc2)n(-c2ccccc2)n1`: the inhibition is -4.98%.

Turning to `CNc1[nH]ncc1[N+](=O)[O-]`, the inhibition was 120% (active). Consider `Cc1ccc(C)c(NC(=O)NNC(=O)c2ccc3ccccc3c2O)c1`, for which the inhibition is -2.25%. `Cc1ccc(NC(=O)CSc2nnc(CNC(=O)c3ccccc3F)o2)cc1Cl`: the inhibition was -10.8%. Regarding `COc1ccc(/C=N/Nc2ncnc3sc4c(c23)CCCC4)cc1O`, the inhibition is 79.2% (active).

Consider `COc1ccc(Br)cc1C(=O)Nc1cccc(C)c1C`, for which the inhibition was 26.5%. Regarding `CC(=O)N1CCSc2ccc(S(=O)(=O)N3CCC(C)CC3)cc21`, the inhibition is -12.1%. In the case of `CCOC(=O)N1CCN(Cc2nc3cc(NC(C)=O)ccc3n2C)CC1`, the inhibition is -4.25%.

With `O=C1c2ccccc2C(=O)c2c1cccc2N1CCN(CCO)CC1`, the inhibition was 75.3% (active). For the compound `CC(NC(=O)C(=O)Nc1nccs1)c1ccccc1` (configuration not stated), the inhibition was -4.59%. As for `Cc1cccc(OCC(=O)Nc2ccc(C(=O)O)cc2NC(=O)COc2cccc(C)c2)c1`, the inhibition was -5.8%. Then `CCC(=O)Nc1nc(C)c(C(=O)Nc2cccc(Cl)c2)s1`, with 12.8%; and `CC(=O)N[C@@H](C)C(=O)N1CCC(n2nccc2NC(=O)CCCc2ccccc2)CC1`, with 57.5% (active). As to `FC(F)(F)c1nnc2ccc(N3CCN(c4ccccc4)CC3)nn12`, the inhibition was -8.76%. Then `Cc1cc(=O)n2[nH]c(-c3sccc3-n3c(C)ccc3C)cc2n1`, with 34.4%. Then `COc1ccc(N2CCN(C(=O)CNC(=O)c3ccc(Br)o3)CC2)cc1`, with -11.6%; and `Cc1ccc(CNC(=O)C(=O)c2cn(CC(=O)N3CCOCC3)c3ccccc23)cc1`, with 79.4% (active).

As to `O=C(c1ccccc1)c1ccc(C(=O)N2CCN(c3ccccc3)CC2)cc1`, the inhibition is 30.8%.

In the case of `Cc1ccc(S(=O)(=O)N(CC(=O)NCc2ccco2)c2ccccc2C)cc1`, the inhibition was 9.67%. Then `O=C(c1ccc(CSc2ccccc2)cc1)N1CCCCCC1`, with 17.6% (active); and `O=C(CSc1nc2ccccc2s1)Nc1ccc(C(=O)O)cc1`, with -1.35%; and `COc1cc(OC)c2c(c1C(CCN1CCCCC1)c1ccc(N(C)C)cc1)OC(=O)CC2c1ccc(N(C)C)cc1` (configuration not stated), with -7.65%. As for `CC(C)n1c(NCc2c[nH]c3ccccc23)nc2ccccc21`, the inhibition was 8.94%. Then `COc1ccc(CNC(=O)C2CC(c3ccc(C(F)(F)F)cc3)=NO2)cc1` (configuration not stated), with -4.35%; and `CC(C)(C)NC(=O)Cn1cnc([N+](=O)[O-])n1`, with -6.78%. With `CCn1nnnc1SCC(=O)Nc1ccc(N(C)C)cc1`, the inhibition is 44.2% (active). For the compound `Cc1ccc(OCC(=O)Nc2nnc(-c3ccco3)s2)cc1`, the inhibition was 4.17%. For the compound `CCOC(=O)c1[nH]c2ccc(OC)cc2c1NC(=O)CCN1CCN(Cc2ccccc2)CC1`, the inhibition is -3.91%.

In the case of `O=C(Nc1ccc(F)cc1)c1ccc(S(=O)(=O)NCc2cccnc2)cc1`, the inhibition is 27.5%. For the compound `CN(c1cccc(NC(=O)Nc2ccc(Cl)cc2)c1)S(C)(=O)=O`, the inhibition was 66.3% (active). As for `Cc1ccc(-n2ncc3c2CC(C)(C)CC3NC(=O)CCc2cnn(C)c2)cc1` (configuration not stated), the inhibition is -4.16%. Then `CC1CCN(C(=O)c2ccc(CSc3ccc(Cl)cc3)cc2)CC1`, with 0.865%; and `O=C(CSC(=S)N1CCOCC1)c1ccccc1`, with 67.5% (active); and `Cc1ccc(S(=O)(=O)NCC(=O)Nc2ccc3c(c2)OCCO3)cc1`, with -18.4%. For `COc1ccc(C(C)NC(=O)C2CCCC2)cc1` (configuration not stated) the value was -3.92%.

Take `COc1ccc(NC(=O)CN2C(=O)CSc3ccc(S(=O)(=O)N4CCC(C)CC4)cc32)cc1`: the inhibition is 1.63%. For the compound `COc1ccc(N2CCN(C(=O)C3CCN(C(=O)c4ccccc4Cl)CC3)CC2)cc1`, the inhibition is 26.7%.

As to `CSCCC(Nc1nc2ccccc2s1)C(=O)O` (configuration not stated), the inhibition was -3.96%. In the case of `N/C(=N\OC(=O)COc1ccc([N+](=O)[O-])cc1)c1ccc(Br)cc1`, the inhibition is 2.73%. In the case of `NC(=O)c1cc(-c2cccnc2)nc2ccc(Br)cc12`, the inhibition is 20%. As for `CCOC(=O)c1cc(S(=O)(=O)NCCc2ccc(OC)c(OC)c2)cn1C`, the inhibition is -9.15%. Take `COc1ccccc1NC(=O)c1ccc(C)s1`: the inhibition is 73.7% (active). As to `Cc1cc(C(F)F)n2nc(C(=O)Nc3ccc(S(=O)(=O)NC45CC6CC(CC(C6)C4)C5)cc3)nc2n1`, the inhibition is -15.3%. Then `CN(C)CCn1c(=S)[nH]c2ccc(Cl)cc2c1=O`, with -8.18%; and `Cn1c(=O)c2c(nc(NCCc3ccccc3)n2Cc2ccccc2)n(C)c1=O`, with -11.5%. For `COc1cc(/C=C2/C(=O)ON=C2C)ccc1OCc1cccc(F)c1` the value was 55.1% (active); for `Cc1nc2ccc(C(=O)O)cc2[nH]1`, -11.9%. For `O=C(c1cc2ccccc2o1)N1CCN(c2cccc(C(F)(F)F)c2)CC1`, the inhibition was -15.8%. For `COc1ccccc1C(=O)OCC(=O)NCCNC(=O)COC(=O)c1ccccc1OC` the value was -3.42%; for `COc1ccc(-c2csc(Cc3nc(O)cs3)n2)cc1`, 94.8% (active). As for `Nc1nnnn1CC(=O)N/N=C/c1ccc(-c2cccc(Cl)c2)o1`, the inhibition was 14.1%. For `CCOc1ccccc1NS(=O)(=O)c1c[nH]c(C(=O)OC)c1`, the inhibition is -3.38%.

As for `CCOc1ccc(C(O)Cc2nc3ccccc3n2C)cc1` (configuration not stated), the inhibition was 61.7% (active). Turning to `CSc1ccccc1OCc1cc(C(=O)N2C[C@H]3CC[C@H]2C3)no1`, the inhibition was 108% (active). As for `COC(=O)c1cc(NC(=O)c2cc(C(C)(C)C)nn2Cc2cccc(C)c2)ccc1N1CCOCC1`, the inhibition was -6.65%. Turning to `CCc1ccc2[nH]c(=O)c(Cc3ccccc3)c(O)c2c1`, the inhibition is -8.55%. Turning to `COc1ccc(CNC(=O)C(=O)NCC2OCCN2C(=O)c2ccc(OC)cc2)cc1` (configuration not stated), the inhibition is -30.4%. As to `Cc1ccc(Cn2ccc(NC(=O)C3C4CCC(C4)C3C(=O)O)n2)cc1` (configuration not stated), the inhibition was -3.4%. For `O=[N+]([O-])c1ccccc1N/N=C1\CCc2ccccc21` the value was 50.9% (active); for `CC1CCN(S(=O)(=O)c2ccc3[nH]c(=O)ccc3c2)CC1`, -6.16%; for `CN(CCN1CCOCC1)Cc1nc(-c2ccc3c(c2)OCO3)no1`, 13.4%.

Turning to `CC(C)COC(=O)c1ccc(NC(=O)C2C3C=CC(C3)C2C(=O)O)cc1` (configuration not stated), the inhibition was 77.2% (active).

Regarding `Cc1ccc(S(=O)(=O)NCC(=O)N(CC(=O)NCC2CCCO2)c2cccc(F)c2)cc1` (configuration not stated), the inhibition was -9.17%.

For the compound `COc1ccc(NC(=O)c2cc([N+](=O)[O-])ccc2NC(=O)CNC2CCCCC2C)c(OC)c1` (configuration not stated), the inhibition is 7.27%. `O=C(Nc1ccc(S(=O)(=O)Nc2nccs2)cc1)c1cccc(S(=O)(=O)N2CCOCC2)c1`: the inhibition is -3.68%. `Cc1cccc(NC(=O)C(C)SCc2ccccc2)c1` (configuration not stated): the inhibition was 30.2%. As for `CC(=O)Nc1ccc(S(=O)(=O)N2CCC(C(=O)NC3CC3)CC2)cc1`, the inhibition was -3.15%.

On to `Cc1cc(OCc2ccc(C(=O)Nc3ccc(C(=O)O)cc3)o2)ccc1Cl`, for which the inhibition was 2.97%. Then `COC(=O)C1C(=O)c2c([nH]c(C(=O)OCCSC)c2C)CC1C` (configuration not stated), with 57.7% (active); and `COc1cc(OC)cc(C(=O)NCCSCc2ccc(Cl)cc2)c1`, with -9.78%; and `COc1cccc(NC(=O)CN2CCN(c3nc(-c4cccc(OC)c4)cs3)CC2)c1`, with -2.33%. On to `Cc1n[nH]c(=O)c2c1nnn2Cc1ccc(F)cc1`, for which the inhibition is 14.5%. Consider `CCCc1ccc(OCC(O)CN2CCN(CCO)CC2)cc1` (configuration not stated), for which the inhibition is -3.37%.

Consider `COc1ccc(N2CCN(S(=O)(=O)c3ccc4c(c3)N(C(C)=O)CCO4)CC2)cc1`, for which the inhibition was -9.48%. Take `COc1ccc(/C=C2\SC(=S)N(CC(=O)NNC(=O)c3ccncc3)C2=O)cc1`: the inhibition is 30.3%.

On to `Cc1ccc(S(=O)(=O)NCCC(=O)Nc2cccc(S(N)(=O)=O)c2)cc1C`, for which the inhibition is 3.14%.

For `CCN(CC)C(=O)C(=O)Nc1cccc(Br)c1`, the inhibition is 106% (active). For `Clc1cccc(Cl)c1OCCOCCNCc1ccccc1`, the inhibition was 1.14%. In the case of `COc1ccc2oc(=O)c(C(=O)N3CCCc4ccccc43)cc2c1`, the inhibition is -5.55%.

In the case of `CCNc1c(NS(=O)(=O)c2ccc(C3CCCCC3)cc2)c(=O)oc2ccccc12`, the inhibition was -11.4%.

Take `Cc1c(Cl)cccc1NC(=O)NCCCN1CCCC1=O`: the inhibition is 29.4%. On to `Cc1cccc(C)c1Nc1nnc(SCC(=O)Nc2sccc2C#N)s1`, for which the inhibition is -3.87%.

With `N=C1C(c2nc3ccccc3s2)=C(O)CN1NC(=O)c1ccc([N+](=O)[O-])cc1`, the inhibition was 49.3% (active).

Turning to `O=C(Nc1ccn(Cc2ccccc2)n1)c1n[nH]c([N+](=O)[O-])c1Cl`, the inhibition is 16.1%. Consider `Cc1csc(SCC(=O)Nc2sccc2C#N)n1`, for which the inhibition is 34%.

For `CN(C(=O)CN1C(=O)CCSc2ccc(S(=O)(=O)N3CCCC3)cc21)c1ccccc1`, the inhibition is -7.94%.

Regarding `c1cnc(Nc2nc(-c3ccc4ccccc4c3)cs2)nc1`, the inhibition was 154% (active). Consider `COc1cc(C2NC(=O)NC(c3ccccc3)=C2C(C)=O)c(Br)cc1OCC(N)=O` (configuration not stated), for which the inhibition was -4.39%.

`Cc1ccc(O)c(NC(=O)c2cc(-c3ccco3)on2)c1`: the inhibition was 81.4% (active). Consider `NS(=O)(=O)c1ccc(CNC(=O)c2cccc(Oc3ccccc3)c2)cc1`, for which the inhibition is 6.72%. `CCc1nn(CC(=O)N2CCN(CC)CC2)c(=O)c2cccn12`: the inhibition is -0.821%. As to `Cc1ccc(NC(=S)Nc2ccc(F)cc2)cc1`, the inhibition was 27.7%. With `Cc1ccc(OCC(=O)Nn2cnc3ccccc32)cc1`, the inhibition is -4.5%. For `Cc1ccc(S(=O)(=O)N(CC(O)CN2CCCCC2)c2cccc([N+](=O)[O-])c2)cc1` (configuration not stated) the value was -3.58%; for `Cc1ccc(Cn2nnc3c(=O)[nH]c(C4CCN(S(=O)(=O)/C=C/c5ccccc5)CC4)nc32)cc1`, -13.7%. As to `CCc1ccc(Oc2coc3cc(OC(=O)c4cc5ccccc5oc4=O)ccc3c2=O)cc1`, the inhibition is 22.7%.
